Laboratory results: PubChem BioAssay
“And” between values parts separate entries of the source, which are not always exact repeats. Equal entries are not always repeated. Inconclusive results are not listed. The source made the active and inactive calls.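 The calls were made as follows, unless noted: active = normalized viability below 100% at a tested concentration; inactive = the rest.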

Key:
[1] = viability loss in pontine glioma line – cell-based, SU-DIPG-XXV, MIPE5.0, CellTiter-Glo, qHTS, dose response (AID 1347065; cut-off not given, nearly all actives have AC50 up to about 26 µM;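 also: cells exposed to compound for 48 hours before ATP readout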); settings: CellTiter-Glo ATP luminescence
[2] = SU-DIPG-VI glioma cell viability, MIPE4.0 library, CellTiter-Glo luminescence, qHTS (AID 1347066; cut-off not given, nearly all actives have AC50 up to about 30 µM;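 also: cells exposed to compound for 48 hours before readout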); settings: CellTiter-Glo ATP luminescence
[3] = JHH-DIPG-1 glioma cell viability, MIPE5.0 library, CellTiter-Glo luminescence, qHTS (AID 1347067; cut-off not given, nearly all actives have AC50 up to about 26 µM;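 also: cells exposed to compound for 48 hours before readout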); settings: JHH-DIPG-1 glioma viability, CellTiter-Glo ATP luminescence
[4] = SU-DIPG-XXV glioma cell viability, MIPE5.0 library, qHTS (AID 1347068; cut-off not given, nearly all actives have IC50 up to about 30 µM;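 as to IC50: cells exposed to compound for 48 hours before viability readout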)
[5] = sensitizers of A549 cells to miR-34 induction, primary screen, imaging, A549 dox-inducible miR-34, nuclei and caspase counts (AID 1347080;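 active = compounds whose cell count with miR-34 switched on is under 0.7 times the count with it off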); settings: A549 miR-34 inducible, Hoechst nuclei count, 48 h
[6] = modifiers of HSF1 nuclear foci, imaging, Selleck Cancer Library (AID 1347162; in the data active = plate-normalised HSF1 focus index below about 0.46); settings: human cells, at 10 µM; SSMD: measured here: HSF1 foci SSMD mean; cell count: measured here: cell number; plate-normalised HSF1 focus index: stronger effect = lower value
[7] = survival rescue of mitochondrial mutant cells in low glucose, primary screen, MELAS cybrids, Rieske KO mouse fibroblasts, CellTiter-Glo (AID 1508586;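 active = mean z-score across replicates of 1.96 or higher in either the MELAS or the Rieske mutant cell line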;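 also: z relative to plate mean and SD of compound and empty wells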)
[8] = ovarian cancer cell viability with rucaparib, profiling panel, oncology-focused library, rucaparib conditional (AID 1508598); settings: patient-derived ovarian cancer cells, CellTiter-Glo viability, 144 h, stronger effect = lower value
[9] = phospholipid biosynthesis inhibitors in animal cells, primary screen, cell-based, LOPAC library, screen 4 (AID 1347384; call rule not given here); settings: phospholipid biosynthesis inhibition screen, at 10 µM
[10] = target: NAD(+) hydrolase SARM1 (Homo sapiens) (UniProt Q6SZW1); experiment: SARM1 TIR NADase inhibitors, cell lysate, NAD-Glo luminescence (AID 1508614;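 active = compound whose remaining NAD level is above about 45 nM, limit read from the data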;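 also: higher remaining NAD means stronger inhibition of SARM1 NADase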); settings: SAM-TIR HEK293T lysate NADase, at 1 µM, stronger effect = higher value
[11] = target: Mitogen-activated protein kinase 7 (Homo sapiens) (UniProt Q13164); experiment: ERK5 transactivation activators in reporter cells, primary screen, cell-based, HTS (AID 1508626;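 active = luciferase signal above three times the same-plate solvent-only control wells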;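 also: luciferase driven by Gal4-ERK5 fusion binding five Gal4 sites before minimal TATA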); settings: HeLa Gal4-ERK5 transactivation, 18 h, at 5 µM, stronger effect = higher value
[12] = viability rescue of complex I mutant cybrids, primary screen, cell-based, galactose medium, ATP luminescence (AID 1645843;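 active = z-score of at least 1.8 in each of two replicates, scored against plate mean and spread of sample wells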;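 also: positive z means more ATP and so rescue of galactose-driven cybrid death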); settings: complex I mutant cybrid cells, 72 h, stronger effect = higher value
[13] = stronger effect = lower value, cell number ratio, induced over uninduced
[14] = measured here: relative caspase fold change +Dox/-Dox
[15] = measured here: total cells with miR-34 induction, stronger effect = lower value
[16] = measured here: total cells without miR-34 induction
[17] = MELAS cybrid survival, CellTiter-Glo 48 h, stronger effect = higher value
[18] = Rieske KO mouse fibroblast survival, CellTiter-Glo 72 h
[19] = at 0.000305 µM, OCI-C5x cells, with rucaparib 10 µM, 100% = cells with rucaparib alone
[20] = at 0.000305 µM, OCI-C5x cells, without rucaparib
[21] = at 0.000305 µM, OCI-P5x cells, with rucaparib 20 µM, 100% = cells with rucaparib alone
[22] = at 0.000305 µM, OCI-P5x cells, without rucaparib
[23] = at 0.00122 µM, OCI-C5x cells, with rucaparib 10 µM, 100% = cells with rucaparib alone
[24] = at 0.00122 µM, OCI-C5x cells, without rucaparib
[25] = at 0.00122 µM, OCI-P5x cells, with rucaparib 20 µM, 100% = cells with rucaparib alone
[26] = at 0.00122 µM, OCI-P5x cells, without rucaparib
[27] = at 0.00488 µM, OCI-C5x cells, with rucaparib 10 µM, 100% = cells with rucaparib alone
[28] = at 0.00488 µM, OCI-C5x cells, without rucaparib
[29] = at 0.00488 µM, OCI-P5x cells, with rucaparib 20 µM, 100% = cells with rucaparib alone
[30] = at 0.00488 µM, OCI-P5x cells, without rucaparib
[31] = at 0.0195 µM, OCI-C5x cells, with rucaparib 10 µM, 100% = cells with rucaparib alone
[32] = at 0.0195 µM, OCI-C5x cells, without rucaparib
[33] = at 0.0195 µM, OCI-P5x cells, with rucaparib 20 µM, 100% = cells with rucaparib alone
[34] = at 0.0195 µM, OCI-P5x cells, without rucaparib
[35] = at 0.0781 µM, OCI-C5x cells, with rucaparib 10 µM, 100% = cells with rucaparib alone
[36] = at 0.0781 µM, OCI-C5x cells, without rucaparib
[37] = at 0.0781 µM, OCI-P5x cells, with rucaparib 20 µM, 100% = cells with rucaparib alone
[38] = at 0.0781 µM, OCI-P5x cells, without rucaparib
[39] = at 0.313 µM, OCI-C5x cells, with rucaparib 10 µM, 100% = cells with rucaparib alone
[40] = at 0.313 µM, OCI-C5x cells, without rucaparib
[41] = at 0.313 µM, OCI-P5x cells, with rucaparib 20 µM, 100% = cells with rucaparib alone
[42] = at 0.313 µM, OCI-P5x cells, without rucaparib
[43] = at 1.25 µM, OCI-C5x cells, with rucaparib 10 µM, 100% = cells with rucaparib alone
[44] = at 1.25 µM, OCI-C5x cells, without rucaparib
[45] = at 1.25 µM, OCI-P5x cells, with rucaparib 20 µM, 100% = cells with rucaparib alone
[46] = at 1.25 µM, OCI-P5x cells, without rucaparib
[47] = at 5 µM, OCI-C5x cells, with rucaparib 10 µM, 100% = cells with rucaparib alone
[48] = at 5 µM, OCI-C5x cells, without rucaparib
[49] = at 5 µM, OCI-P5x cells, with rucaparib 20 µM, 100% = cells with rucaparib alone
[50] = at 5 µM, OCI-P5x cells, without rucaparib

NAD(+) hydrolase SARM1 (Homo sapiens), sequence (Q6SZW1 whole entry, looked up, the tested form may be a part): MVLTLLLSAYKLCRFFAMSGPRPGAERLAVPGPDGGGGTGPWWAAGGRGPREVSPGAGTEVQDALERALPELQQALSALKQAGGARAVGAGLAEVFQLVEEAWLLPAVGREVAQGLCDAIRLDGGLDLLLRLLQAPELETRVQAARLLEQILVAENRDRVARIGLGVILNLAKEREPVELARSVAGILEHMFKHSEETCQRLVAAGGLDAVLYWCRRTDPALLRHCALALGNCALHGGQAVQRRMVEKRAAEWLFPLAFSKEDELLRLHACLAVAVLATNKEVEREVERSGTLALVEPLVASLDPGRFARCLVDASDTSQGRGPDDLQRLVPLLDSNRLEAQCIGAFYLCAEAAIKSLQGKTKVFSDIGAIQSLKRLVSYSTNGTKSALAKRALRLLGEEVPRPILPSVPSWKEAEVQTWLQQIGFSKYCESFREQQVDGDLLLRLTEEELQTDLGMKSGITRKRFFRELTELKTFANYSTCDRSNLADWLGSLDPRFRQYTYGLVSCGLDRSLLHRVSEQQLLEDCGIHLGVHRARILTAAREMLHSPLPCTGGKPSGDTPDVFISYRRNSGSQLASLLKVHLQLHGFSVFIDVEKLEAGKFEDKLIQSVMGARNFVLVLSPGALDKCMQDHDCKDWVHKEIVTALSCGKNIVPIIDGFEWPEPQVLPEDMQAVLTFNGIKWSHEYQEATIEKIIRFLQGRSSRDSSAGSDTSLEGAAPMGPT
Mitogen-activated protein kinase 7 (Homo sapiens), sequence (Q13164 whole entry, looked up, the tested form may be a part): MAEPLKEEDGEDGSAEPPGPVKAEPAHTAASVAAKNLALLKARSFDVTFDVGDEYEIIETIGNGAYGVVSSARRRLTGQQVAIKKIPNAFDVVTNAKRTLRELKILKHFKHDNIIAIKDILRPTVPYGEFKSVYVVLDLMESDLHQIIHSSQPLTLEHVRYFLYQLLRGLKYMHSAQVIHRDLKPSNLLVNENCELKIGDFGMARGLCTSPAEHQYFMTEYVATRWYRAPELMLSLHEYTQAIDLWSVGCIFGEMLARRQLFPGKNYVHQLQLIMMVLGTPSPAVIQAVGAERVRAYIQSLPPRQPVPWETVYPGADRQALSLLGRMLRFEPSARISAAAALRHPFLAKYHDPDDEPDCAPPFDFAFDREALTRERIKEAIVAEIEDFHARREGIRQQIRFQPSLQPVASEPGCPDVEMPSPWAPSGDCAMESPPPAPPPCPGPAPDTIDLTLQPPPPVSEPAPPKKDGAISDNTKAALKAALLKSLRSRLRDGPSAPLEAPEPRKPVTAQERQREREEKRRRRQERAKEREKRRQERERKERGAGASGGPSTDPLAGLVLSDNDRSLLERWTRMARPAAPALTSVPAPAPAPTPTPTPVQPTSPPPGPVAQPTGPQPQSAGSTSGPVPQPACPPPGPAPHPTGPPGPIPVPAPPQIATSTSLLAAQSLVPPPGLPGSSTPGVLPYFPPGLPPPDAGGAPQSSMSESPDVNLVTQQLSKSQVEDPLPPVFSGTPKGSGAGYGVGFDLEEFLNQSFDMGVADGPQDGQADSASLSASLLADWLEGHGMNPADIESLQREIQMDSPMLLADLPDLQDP

COc1cc2c(Nc3ccc(Br)cc3F)ncnc2cc1OCC1CCN(C)CC1
1950: cell count [5, 16]
-0.742: z-score [7, 18]
1750: cell count [5, 15]
1.03: fold change [5, 14]
active: AC50 [1] 14.8 µM | AC50 [2] 20.9 µM | AC50 [3] 20.9 µM | IC50 [4] 26.3 µM | viability [8, 21] 82.1% | viability [8, 22] 95.9% | viability [8, 25] 92.5% | viability [8, 29] 87.8% | viability [8, 33] 90.3% | viability [8, 37] 88% | viability [8, 41] 83.3% | viability [8, 45] 78.7% | viability [8, 47] 55.4% | viability [8, 48] 51.8% | viability [8, 49] 43.9% | viability [8, 50] 78.9%
-3.85: SSMD [6]
4710: cell count [6]
inactive: fold change [5, 13] 0.896 | plate-normalised HSF1 focus index [6] 0.799 | z-score [7, 17] -0.0745 | viability [8, 19] 108% | viability [8, 20] 109% | viability [8, 23] 103% | viability [8, 24] 106% | viability [8, 26] 100% | viability [8, 27] 122% | viability [8, 28] 111% | viability [8, 30] 104% | viability [8, 31] 110% | viability [8, 32] 118% | viability [8, 34] 112% | viability [8, 35] 111% | viability [8, 36] 118% | viability [8, 38] 101% | viability [8, 39] 112% | viability [8, 40] 113% | viability [8, 42] 103% | viability [8, 43] 111% | viability [8, 44] 116% | viability [8, 46] 102%

Cn1cnc2c1c(=O)[nH]c(=O)n2C
-0.702: z-score [7, 18]
active: AC50 [2] 20.9 µM
0.922 and 1.4 and 3.48: fold change [5, 14]
9550 and 8390 and 11600: cell count [5, 15]
10500 and 9820 and 12900: cell count [5, 16]
inactive: outcome [1] | outcome [3] | outcome [4] | fold change [5, 13] 0.912 and 0.854 and 0.906 | outcome [9] | z-score [7, 17] -0.269 | remaining NAD [10] 10 nM | luciferase signal [11] 60 AU | z-score [12] 0.475

CNC[C@H](O)c1cccc(O)c1
6820 and 9660 and 11500: cell count [5, 15]
0.52: z-score [7, 18]
1.33 and 1.38 and 1.19: fold change [5, 14]
inactive: outcome [1] | outcome [2] | outcome [3] | outcome [4] | fold change [5, 13] 0.733 and 0.885 and 0.869 | outcome [9] | z-score [7, 17] -0.327 | remaining NAD [10] 10 nM | luciferase signal [11] 40 AU | z-score [12] 0.64
9300 and 10900 and 13200: cell count [5, 16]

COc1ccnc(CS(=O)c2nc3ccc(OC(F)F)cc3[nH]2)c1OC (stereo not drawn)
inactive: outcome [1] | outcome [2] | outcome [3] | outcome [4] | fold change [5, 13] 0.948 and 0.839 | z-score [7, 17] 0.74 | remaining NAD [10] 10 nM | luciferase signal [11] 56 AU | z-score [12] 1.18
12600 and 10700: cell count [5, 16]
12000 and 8980: cell count [5, 15]
4.32 and 0.927: fold change [5, 14]
-0.32: z-score [7, 18]

Cc1cnc(C(=O)O)c[n+]1[O-]
0.776 and 1.63: fold change [5, 14]
6980 and 9220: cell count [5, 15]
-1.45 and -0.0767 and -0.000299: z-score [7, 18]
inactive: outcome [1] | outcome [2] | outcome [3] | outcome [4] | fold change [5, 13] 0.836 and 0.829 | z-score [7, 17] 0.0931 and 0.196 and -0.0621 | remaining NAD [10] 10 nM | z-score [12] 0.95
8340 and 11100: cell count [5, 16]

O=c1oc2cc(O)ccc2s1
8830: cell count [5, 15]
0.46: z-score [7, 18]
inactive: outcome [1] | outcome [2] | outcome [3] | outcome [4] | fold change [5, 13] 0.941 | z-score [7, 17] -0.382 | remaining NAD [10] 10 nM | luciferase signal [11] 56 AU
9380: cell count [5, 16]
0.692: fold change [5, 14]

Cc1nc(-c2ccc(OCC(C)C)c(C#N)c2)sc1C(=O)O
0.13: z-score [7, 18]
0.915 and 0.811: fold change [5, 14]
8880 and 8080: cell count [5, 16]
6840: cell count [6]
active: viability [8, 21] 91.2% | viability [8, 22] 99.9% | viability [8, 26] 99.6% | viability [8, 41] 97.1%
inactive: outcome [1] | outcome [2] | outcome [3] | outcome [4] | fold change [5, 13] 0.998 and 0.915 | plate-normalised HSF1 focus index [6] 1.06 | z-score [7, 17] 0.976 | viability [8, 19] 118% | viability [8, 20] 111% | viability [8, 23] 115% | viability [8, 24] 122% | viability [8, 25] 102% | viability [8, 27] 112% | viability [8, 28] 109% | viability [8, 29] 109% | viability [8, 30] 100% | viability [8, 31] 111% | viability [8, 32] 110% | viability [8, 33] 105% | viability [8, 34] 104% | viability [8, 35] 109% | viability [8, 36] 112% | viability [8, 37] 104% | viability [8, 38] 108% | viability [8, 39] 110% | viability [8, 40] 109% | viability [8, 42] 109% | viability [8, 43] 108% | viability [8, 44] 118% | viability [8, 45] 102% | viability [8, 46] 109% | viability [8, 47] 118% | viability [8, 48] 134% | viability [8, 49] 103% | viability [8, 50] 108% | remaining NAD [10] 10 nM
1.2: SSMD [6]
8870 and 7400: cell count [5, 15]

CN(C)CCc1c[nH]c2ccc(CS(=O)(=O)N3CCCC3)cc12
-0.352: z-score [7, 18]
7640: cell count [5, 16]
1.05: fold change [5, 14]
inactive: outcome [1] | outcome [2] | outcome [3] | outcome [4] | fold change [5, 13] 0.94 | z-score [7, 17] -0.0807 | remaining NAD [10] 10 nM | luciferase signal [11] 52 AU
7180: cell count [5, 15]
